Among all 65,000 compounds or so, about 3,600 (5.5%) were called active. Many of the other results were omitted from the sample, so actives are more common in it than they were. Values without a mark were called inactive.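 Rule for the calls: active = at 10 µM, mean starting fluorescence two-fold or more over control wells; inactive = the rest.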 Where a SMILES comes first, the peptide text is derived from it. The star is where a group is joined. Bz = O=C(c1ccccc1)*

Here are results for 61 compounds from PubChem BioAssay AID709 (SRMLSC, 2007).

The nature of this assay: intrinsic fluorescence of library compounds, ex339/em460 – biochemical, MLSMR library, data from DPM-DC assay, artefact control, profiling panel (AID 709).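 Note: signal is the first read of a kinetic run.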 The note with it: compound autofluorescence, ex339/em460 nm, NADH buffer; at 10 µM; stronger effect = higher value; 1 = no-compound wells, NADH background.
As to `CCOC(=O)c1sc(/N=C/Nc2nc(C)c(C(=O)OCC)s2)nc1C`, the fluorescence fold increase is 4.03 (active). As for `CC(C)C(c1nnnn1C1CCCC1)N1CCN(c2ccccc2F)CC1` (stereo unspecified), the figure is 1.02; as for `COc1ccccc1N1CCN(C(=O)Cn2nnc(-c3cccs3)n2)CC1`, 1.07. As for `Cc1cccc(N)c1SC1CCCCC1O` (stereo unspecified), the figure is 1.03; as for `Cc1cccc(N2CCN(Cc3c(C)n(C)n(-c4ccccc4)c3=O)CC2)c1C`, 1.01. Regarding `Cc1cc(NC(=O)CSCc2nc(-c3cccc(Cl)c3)oc2C)no1`, the fluorescence fold increase was 1.06.

On to `O=C(Cc1ccccc1)n1nc(-c2ccccc2)nc1NCc1ccco1`, for which the fluorescence fold increase is 1.13.

As for `CC(=O)NC1=NC(=O)CS1`, the fluorescence fold increase was 1.08.

As to `Cc1cc(=O)[nH]c(SCC(N)=O)c1C#N`, the fluorescence fold increase is 1.12. As for `O=C(NCc1cn2ccsc2n1)Nc1ccc(Cl)cc1`, the figure is 1.11; as for `CCN1CCc2c(C#N)c(NCc3ccccc3)nc(NCCO)c2C1`, 2.3 (active); as for `COc1ccc(-c2cn3ccsc3n2)cc1`, 1.08. For `CC(=O)c1cc(C#N)c(SCC(=O)C(C)(C)C)nc1C`, the fluorescence fold increase was 1.08. In the case of `CN1CCN(CCCNC(=O)c2cc3c(=O)oc4ccccc4c3s2)CC1`, the fluorescence fold increase is 1.53. For the compound `C=CCn1c(N)c(S(=O)(=O)c2cccs2)c2nc3ccccc3nc21`, the fluorescence fold increase was 3.9 (active). With `CCc1nc(N2CCN(c3nc(C)cc(C)n3)CC2)c2oc3ccccc3c2n1`, the fluorescence fold increase is 2.49 (active). Consider `COc1ccc(OC)c(CN2C(=O)CCC2(C)C(=O)NC2CCCCCC2)c1` (stereo unspecified), for which the fluorescence fold increase was 1.09. Regarding `O=c1c2ccccc2oc2nc(C3CCCCC3)n(Cc3ccco3)c(=O)c12`, the fluorescence fold increase is 1.14. As for `O=C1[C@@H]2C(Cc3ccc(O)cc3)NC3(C(=O)Nc4ccc(F)cc43)[C@@H]2C(=O)N1c1ccc(F)cc1` (stereo partly specified), the figure is 1.1; as for `O=C(NC(Cc1ccccc1)C(=O)N1CCCC1C(=O)O)c1ccccc1` (stereo not drawn) (Bz-Phe-Pro-OH; configuration not given here), 0.84. As for `O=C(NCCc1ccc2c(c1)OCCO2)c1cc2ccccc2o1`, the figure is 1.11; as for `Cc1cc(C)nc(NC(=O)C(C)N2C(=O)c3ccccc3C2=O)n1` (stereo unspecified), 1.09. Then `Cc1cc(C(F)(F)F)nn1-c1nc(-c2ccco2)cc(C(F)(F)F)n1`, with 2.81 (active); and `c1ccc(-n2ncc(-c3nn[nH]n3)n2)cc1`, with 1.08. As to `Cc1ccc(C(=O)NCCNS(=O)(=O)c2ccccc2)cc1`, the fluorescence fold increase was 1.02.

Take `Cc1ccc(C(=O)N2CCN(C3CCCCC3)CC2)s1`: the fluorescence fold increase was 1.14.

`C=CCn1c(C(C)NC(=O)CC)nc2ccccc21` (stereo unspecified): the fluorescence fold increase is 1.1. As for `Cc1nc(N2CCN(c3ncccn3)CC2)c2oc3ccccc3c2n1`, the figure is 1.16. As for `CC(C)Cn1c(CCC(=O)O)ccc1-c1cccs1`, the figure is 3.14 (active); as for `Cn1c(COc2ccc(Cl)cc2)nc2ccccc2c1=O`, 1.18; as for `CCOC(=O)N1CCN(C(=O)c2n[nH]c(=O)c3ccccc23)CC1`, 1.04.

Take `CC(C)(C)OC(=O)c1c(N)n(CCCN2CCCC2=O)c2nc3ccccc3nc12`: the fluorescence fold increase is 3.76 (active). As for `CCOC(=O)c1cc(NC(=O)c2cccnc2)cc(C(=O)OCC)c1`, the figure is 1.12; as for `CCOc1cc(C(=S)N2CCOCC2)ccc1O`, 1.04; as for `COc1ccc(CCNC(=O)CSc2nnc(-c3cccc(F)c3)o2)cc1OC`, 1.07. As to `Cc1ccc2cc(C#N)c(SCC(=O)NCC3CCCO3)nc2c1C` (stereo unspecified), the fluorescence fold increase is 1.14. In the case of `Cc1ccccc1N1C(=O)C2ON(c3ccccc3)C(c3ccncc3)C2C1=O` (stereo unspecified), the fluorescence fold increase was 1.04. Then `CCN(CC)S(=O)(=O)c1cccc(C(=O)Nc2cc(C)nn2-c2nc(C)cc(C)n2)c1`, with 1.03; and `Cc1cccc(-n2ncc3c(N4CCc5ccccc54)ncnc32)c1`, with 2.26 (active). For the compound `CCCCC(=O)Nc1ccc(C(=O)NCCCn2ccnc2)cc1`, the fluorescence fold increase was 1.13. On to `O=C(CSc1nc(-c2ccco2)cc(C(F)(F)F)n1)NCc1cccs1`, for which the fluorescence fold increase is 1.14.

Regarding `O=C(NCc1ccco1)c1cc(-c2cccnc2)nc2ccc(Cl)cc12`, the fluorescence fold increase is 1.17. Then `O=C(Nc1ccc2c(c1)nc1n2CCCCC1)c1cc(S(=O)(=O)N2CCOCC2)ccc1Cl`, with 1.09. On to `Cn1nnnc1SCc1cc(=O)[nH]c2ccccc12`, for which the fluorescence fold increase is 1.06. Consider `COc1ccccc1NC1=NC(c2ccc(Cl)cc2)N=C(N)N1` (stereo unspecified), for which the fluorescence fold increase was 1.03.

As to `COC(=O)Cc1c(C)c2ccc(OCC(=O)NCc3ccc4c(c3)OCO4)cc2oc1=O`, the fluorescence fold increase is 2.07 (active). On to `CCCc1nc2ccccc2c(C(=O)OCc2nnc(-c3cc(OC)c(OC)c(OC)c3)o2)c1CC`, for which the fluorescence fold increase was 1.12. As for `O=C(c1cccs1)N1CCN(C(=O)N2CCOCC2)CC1`, the figure is 1.11.

As for `COc1ccccc1-n1c(CNC(=O)c2ccccc2)nnc1SCC(=O)Nc1nnc(C)s1`, the fluorescence fold increase was 1.12. Then `CN(C(=O)C1CCOC1)c1nnc(-c2cccnc2)s1` (stereo unspecified), with 1.03. Consider `O=C1CC2(CCCCC2)Oc2ccc(OCC(=O)N3CCOCC3)cc21`, for which the fluorescence fold increase was 5.15 (active).

Take `C=CCn1c(=S)[nH]c2nc3c(cc2c1=O)COC(C)(C)C3`: the fluorescence fold increase is 1.03. Then `CCOc1ccc2[nH]c(=O)c(CN(Cc3nnnn3CCc3ccccc3)CC3CCCO3)cc2c1` (stereo unspecified), with 1.82. For the compound `COc1ccc(-n2nnc3c(=O)n(CC(=O)N4CCC(Cc5ccccc5)CC4)cnc32)cc1`, the fluorescence fold increase was 1.08.

As for `Cc1ccc(-n2nc3c(c2NC(=O)CCC2CCCCC2)CS(=O)C3)cc1` (stereo unspecified), the fluorescence fold increase was 1.14. Then `CCOc1cc(NC(=O)c2ccco2)c(OCC)cc1NC(=O)COc1ccccc1`, with 3.91 (active).

On to `O=C(O)CCC(=O)N(Cc1cccs1)Cc1cccs1`, for which the fluorescence fold increase was 1.09.

In the case of `Cn1c(=O)[nH]c(=O)c2c1nc(Br)n2CCCCSc1nc2ccccc2o1`, the fluorescence fold increase was 1.1. As for `O=C(CSc1nc(-c2ccco2)cc(C(F)(F)F)n1)N1CCc2ccccc2C1`, the figure is 1.1; as for `CCOc1cc2c(cc1OCC)C(C(=O)O)C(c1ccc(OC)c(O)c1)N(C)C2=O` (stereo unspecified), 1.02. As for `COc1ccc(N2CCN(C(c3cc4ccc(C)cc4[nH]c3=O)c3nnnn3C3CCCC3)CC2)cc1` (stereo unspecified), the figure is 1.25.
